Sampled rows, rich in hits. Any-hit rate of the full collection: about 0.86%.
APE1 inh: qHTS Assay for Inhibitors of the Human Apurinic/apyrimidinic Endonuclease 1 (APE1); recombinant APE1, TAMRA/BHQ-2 abasic DNA cleavage fluorescence; Potency, µM (highest dose often 65.8 µM), for inactives: at the top dose activity change, negative = inhibition, hits mostly inhibitors; actives 0.35% (n = 350,000);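 note: plate controls were vehicle for no effect and reference inhibitor for full effect; nearly all actives have a fitted effect of over 55% in size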
Target sequence (P27695 whole entry, looked up): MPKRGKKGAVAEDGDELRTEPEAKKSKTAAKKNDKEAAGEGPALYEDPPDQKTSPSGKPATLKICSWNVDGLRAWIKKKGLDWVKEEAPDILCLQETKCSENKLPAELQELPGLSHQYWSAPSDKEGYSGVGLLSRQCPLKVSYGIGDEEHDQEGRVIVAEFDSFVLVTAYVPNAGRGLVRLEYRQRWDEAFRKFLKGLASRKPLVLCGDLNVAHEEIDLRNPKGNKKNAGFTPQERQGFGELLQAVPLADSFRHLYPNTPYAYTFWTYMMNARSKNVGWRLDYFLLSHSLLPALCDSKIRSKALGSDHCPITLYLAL
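Kinetic fluorescence read (525 ex/598 em nm, three reads 60 s apart) of AP-site incision; signal = third minus first read. Enzyme 0.75 nM, dual-labelled THF duplex 50 nM, compound preincubation 15 min RT.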
BLM helicase inh: qHTS Assay for Inhibitors of Bloom's syndrome helicase (BLM); Potency, µM (titrated, usually from 56.1 µM), inactives show at the highest dose activity change, negative = inhibition, actives largely listed as inhibitors; actives 0.2% (n = 350,000); RecQ-like DNA helicase BLM (Homo sapiens), P54132; recombinant BLM DNA unwinding, fluorescence dequenching;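 note: plate controls were vehicle for no effect and no enzyme for full effect; nearly all actives have a fitted effect of over 35% in size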
RECQ1 inh-1: qHTS Assay for Inhibitors of RecQ-Like Dna Helicase 1 (RECQ1); AID 2549, 2010; ATP-dependent DNA helicase Q1 (Homo sapiens), P46063; actives 0.54% (n = 240,000); RECQ1 DNA unwinding, red fluorescence kinetic read; Potency, µM (highest dose often 57.3 µM), without a hit: top-dose activity, negative = inhibition, actives largely listed as inhibitors;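 note: plate controls were vehicle for no effect and no enzyme for full effect; nearly all actives have a fitted effect of over 30% in size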
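50 nM RECQ1T1 preincubated 15 min with compound in Tris pH 8.0 buffer with MgCl2, DTT, Tween-20 and 2.5 ug/ml poly(dI-dC); started with 200 nM TAMRA/BHQ-2 forked duplex and 2 mM ATP. Unwinding read as fluorescence (525/598 nm), two reads 2 h apart.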
GLS inhibitor: qHTS for Inhibitors of Glutaminase (GLS). GLS enzymatic activity, qHTS titration. Glutaminase kidney isoform, mitochondrial (Homo sapiens), O94925. AID 624170, 2012. Potency, µM (series often up to 45.5 µM), for inactives: at the highest dose activity change, negative = inhibition, hits mostly inhibitors. actives 0.21% (n = 410,000)
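hKGA in 45 mM KH2PO4 pH 8.2, 0.02% Tween-20 with pin-transferred compounds; 1 mM L-glutamine (stock) plus glutamate oxidase/HRP/Amplex Red coupling added. Fluorescence read initially and after 30 min at RT.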
FEN1 inh: qHTS Assay for the Inhibitors of Human Flap endonuclease 1 (FEN1); P39748; Recombinant FEN1 flap cleavage, fluorescence, 15 min; Potency, µM (series often up to 114 µM), for the others: top-dose activity change, negative = inhibition, hits mostly inhibitors; actives 0.35% (n = 390,000); AID 588795, 2011; note: nearly all actives have a fitted effect of over 65% in size
Target sequence (P39748 whole entry, looked up): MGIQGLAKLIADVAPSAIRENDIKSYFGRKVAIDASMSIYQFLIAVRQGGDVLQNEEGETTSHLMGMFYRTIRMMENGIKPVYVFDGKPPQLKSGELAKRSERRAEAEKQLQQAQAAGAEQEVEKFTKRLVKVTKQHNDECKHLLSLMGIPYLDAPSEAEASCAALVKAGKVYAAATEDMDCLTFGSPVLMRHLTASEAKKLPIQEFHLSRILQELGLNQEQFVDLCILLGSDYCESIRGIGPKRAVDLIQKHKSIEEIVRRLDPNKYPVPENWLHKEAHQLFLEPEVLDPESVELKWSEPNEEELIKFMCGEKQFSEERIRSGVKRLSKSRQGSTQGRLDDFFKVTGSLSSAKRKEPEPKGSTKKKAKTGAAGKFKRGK
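In this screen, 50 nM flap DNA substrate was added to 10 nM FEN1 pretreated with compound for 15 min at room temperature; cleavage was followed with reads at 0 and 15 min, and Hill fitting gave concentration–response parameters.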
PGK inhibitor: qHTS Assay to Find Inhibitors of Phosphoglycerate Kinase; AID 602233, 2012; Phosphoglycerate kinase, glycosomal (Trypanosoma brucei brucei), P07378; Potency, µM (doses to about 57.5 µM), without a hit: top-dose activity change, negative = inhibition, hits mostly inhibitors; PGK/GAPDH coupled, Kinase-Glo luminescence, 60 min; actives 0.043% (n = 380,000); note: nearly all actives have a fitted effect of over 60% in size
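Luminescent ATP detection (Kinase-Glo Plus) follows a 60-minute room-temperature incubation, with wells lacking PGK as controls. Buffer: 100 mM TEA (pH 7.6), 5 mM MgCl2, 0.01% Tween-20. Coupling enzyme GAPDH (100 nM final) supplies unstable 1,3-BPG in-well.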
RECQ1 conf: Confirmation qHTS Assay for Inhibitors of RecQ-Like Dna Helicase 1 (RECQ1); shares compounds with RECQ1 inh-1; RECQ1 helicase DNA unwinding, fluorescence; Potency, µM (top dose mostly 229 µM), for the others: top-dose activity change, negative = inhibition, most hits filed as inhibitors; actives 28% (n = 610); AID 2708, 2010; note: nearly all actives have a fitted effect of over 45% in size
RECQ1 ADP FP: Counterscreen for RECQ1 Inhibitors: ADP Fluorescence Polarization Displacement Assay | shares compounds with RECQ1 inh-1 | actives 27% (n = 530) | AID 2711, 2010 | Potency, µM (top dose mostly 228 µM), for inactives: at the highest dose activity change, negative = inhibition, most hits filed as inhibitors | ADP fluorescence polarization displacement counterscreen; note: nearly all actives have a fitted effect of over 45% in size
RECQ1 inh-2: Confirmation qHTS Assay for Inhibitors of RecQ-Like Dna Helicase 1 (RECQ1) - Round 2 Cherry Picks. shares compounds with RECQ1 inh-1. recombinant RECQ1 DNA unwinding, red fluorescence. Potency, µM (series often up to 119 µM), for the others: at the top dose activity, negative = inhibition, usual class: inhibitors. actives 15% (n = 1,100). AID 504841, 2011; note: nearly all actives have a fitted effect of over 50% in size
An asterisk follows results filed as active; i = inactive; ? = inconclusive; / = no result shown; [ ] = remark or other dose. Calls come from the whole dose curve; as a rule, active = well fitted curve in the direction sought with a large enough effect; inconclusive = small, poorly fitted or top-dose-only effect, or another doubt; inactive = no such curve, though single readings can be large; an effect the other way counts as inactive or inconclusive. Unless noted, % is set by controls: 0 for no effect and ±100 for the full control effect; potency is the fitted concentration of half-maximal effect.

SMILES | APE1 inh | BLM helicase inh | RECQ1 inh-1 | GLS inhibitor | FEN1 inh | PGK inhibitor | RECQ1 inh-2 | others
O=C(CC1N=C2c3ccccc3N=C(SCc3ccc(Cl)cc3)N2C1=O)NCc1ccco1 (stereo unspecified) | 13.2% | -13.6% | ? | 1.9% | -14.2% | -5.0% | ?
CSc1ccccc1NC(=O)c1noc2c1CCC2 | 35.5µM* | -3.8% | ? | -11.1% | ? | ? | ?
COC(=O)NC(/C(C(=O)OC)=C(\C)NCc1ccccc1)c1ccc(F)cc1 (stereo unspecified) | 27.3%[12.4 µM] | -6.3%[12.4 µM] | -0.7%[11.5 µM] | / | / | / | /
Brc1ccc(-c2cn3nc4c(nc3n2)CCCC4)cc1 | 18.9% | -9.2% | i | -17.2% | -1.2% | -8.6% | /
COc1ccc2c(c1)CCc1c(C(=O)N(C)c3ccccc3)noc1-2 | -1.6% | -3.2% | 4.47µM* | -2.7% | -14.4% | i | -12.2% | RECQ1 conf=6.5%[114 µM];RECQ1 ADP FP=?
CC(C)(C)c1ccc(-c2nnc(SCCC#N)n2C2CCCC2)cc1 | 11.0% | -8.3% | 14.1µM* | -13.7% | -5.4% | 0.2% | -16.0% | RECQ1 conf=-0.5%[114 µM];RECQ1 ADP FP=15.6%[91.9 µM]
O=C(c1ccc(Nc2nccc(-c3cc4ccccc4s3)n2)cc1)N1CCC(N2CCCC2)CC1 | -7.4% | ? | ? | / | / | / | 25.1µM*
COc1ccc(C(=O)NC(=S)Nc2ccc(N3CCCC3)cc2)cc1 | -0.9% | -1.7% | -9.4% | 0.0% | -8.1% | -8.2% | /
CCOC(=O)N1CCC(NC(=O)c2cccc3c2C(=O)N(c2ccc(OC)cc2)C3)CC1 | ? | ? | 11.2µM* | -2.0% | -1.2% | -9.0% | / | RECQ1 conf=14.1µM*;RECQ1 ADP FP=6.5%[91.9 µM]
CCC(Sc1nc2n[nH]c(C)c2c(=N)n1-c1ccc(Br)cc1)C(=O)N(CC)CC (stereo unspecified) | / | -7.2% | / | 4.1% | 5.1% | -1.1% | /
Nc1nnnn1-c1ccccc1 | / | / | / | -3.5% | / | / | /
Cc1ccc(C)n1-c1sc2c(c1C(=O)O)CCCC2 | ? | -17.7% | 12.6µM* | 6.3% | 1.9% | -22.6% | 8.91µM* | RECQ1 conf=56.2µM*;RECQ1 ADP FP=?
CCCN(C(=O)c1c(C)oc2ncn(CC(C)C)c(=O)c12)c1ccccc1C | / | 0.8% | / | -5.2% | 0.7% | -4.9% | /
COc1ccc(NS(=O)(=O)c2ccc(O)c(NC(=O)c3ccc(S(=O)(=O)N4CCCCCC4)cc3)c2)cc1 | 3.1% | -18.8% | 6.3% | 19.6% | -12.9% | -2.2% | / | RECQ1 conf=-13.5%;RECQ1 ADP FP=10.2%
COc1ccccc1CNC(=O)COC(=O)c1cc2ccccc2o1 | -12.8% | / | / | -17.1% | -3.7% | -2.1% | /
C#CCOCCOCCOCCNc1nc(N2CCOCC2)nc(N2CCN(C(=O)[C@H](Cc3cc4ccccc4[nH]3)n3cc([C@@H](N)CC(C)C)nn3)CC2)n1 | -5.2% | -9.6% | -14.0% | 2.6% | -4.5% | -6.9% | /
Oc1ccc(/C=N/N2CCN(C3c4ccccc4-c4ccccc43)CC2)cc1 | 5.7% | -1.4% | -6.3% | ? | 3.6% | i | /
C=CCNC(=O)CSc1nc2cc(C(=O)OCC)ccc2n1CC | -6.5% | 2.2% | -14.8% | -4.2% | 3.1% | -2.0% | /
O=C(CSc1nc2ccccc2c(=O)[nH]1)c1ccc(O)c(O)c1 | ? | -1.7% | 8.91µM* | -15.1% | ? | ? | 15.8µM* | RECQ1 conf=?;RECQ1 ADP FP=?
COC(=O)c1ccc(CC(=O)c2c(C)cc(O)cc2O)o1 | ? | -7.8% | ? | 22.1% | ? | -9.8% | ?
COc1ccccc1N(C)C | / | / | / | / | -4.6% | / | /
COc1ccc(NS(=O)(=O)c2ccc(-n3cccn3)cc2)cc1OC | / | 2.2% | / | 21.9% | -12.7% | -6.6% | /
CCOC(=O)c1ccc(CN(Cc2ccc(F)cc2)S(=O)(=O)c2ccc(F)c(C(=O)Nc3c(C)cccc3C)c2)cc1 | / | -4.4% | / | 1.4% | -12.9% | i | /
O=C(O)c1cc(-c2ccco2)nn1-c1cccc(Cl)c1 | ? | 44.2% | 25.1µM* | 22.2% | -28.6% | -12.5% | ?
O=C1NC(=S)/C(=C\c2ccc(-c3ccccc3Cl)o2)S1 | -9.1% | -28.7% | ? | 14.8% | ? | -23.7% | /
CC[N+]1(CC)CCC(=C(c2ccccc2)c2ccccc2)C1C (stereo unspecified) | / | / | / | -24.6% | / | / | /
COc1ccc(NC(=O)c2csc(Cc3ccc(Cl)cc3)n2)cc1 | 5.9% | -9.9% | ? | -2.6% | -11.6% | -10.0% | -48.2%
CC(NC(=O)C1CCCN1C(=O)CN)C(=O)O (stereo unspecified) | 4.9% | -0.3% | -7.9% | / | / | / | /
OC(C1=C/C(=C\c2ccncc2)c2ccccc21)c1ccncc1 (stereo unspecified) | / | / | / | / | 1.8% | / | /
O=C(CSc1ncnc2sc3c(c12)CCCC3)c1ccco1 | ? | -19.6% | ? | 1.3% | -11.1% | -0.4% | -23.4%

Screening data deposited in PubChem BioAssay by National Center for Advancing Translational Sciences (NCATS).
